This note sets out measurements from PubChem BioAssay AID1347383 (Zoeller Lab, School of Medicine, Boston University, 2020).

SMILES strings stand for the structures. Calls of active or inactive are those of the source.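 Rule for the calls: active = cell survival after UV exposure 2 SD above solvent-only control wells at 10 µM, confirmed on one or two repeats; inactive = the rest.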

The test is described as follows: protection of CHO cells from pyrene-fatty acid UV killing, primary screen, phospholipid biosynthesis inhibitor project, ZR-82 cells, Analyticon library, screen 2 (AID 1347383).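 Note: survival reflects blocked phospholipid synthesis cutting uptake of the phototoxic fatty acid; compound and fatty acid exposure 3 h then viability read next day.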 The settings on record: ZR-82 CHO cells, CellTiter Blue, at 10 µM, peroxisome-deficient CHO-K1 variant, with DGAT-1, DGAT-2 and ACAT inhibitors. Background: Alamar Blue is a resazurin reagent that responds to reducing activity.
Regarding `CC(C)c1ccc2c(c1)[C@H](O)CC1[C@@](C)(C(=O)O)CCC[C@]21C` (stereo not given in full), the molecule was classed as inactive.
For the molecule `COc1c2c(nc3occc13)C(CC=C(C)C)(OC)C(O)CC2` (stereo not given), the outcome was inactive.
As to `CC(C)=CCC/C(C)=C/Cc1c(O)c(CC=C(C)C)c2oc3ccc(O)cc3c(=O)c2c1O`, the molecule was called inactive.
Regarding `O=C(/C=C/c1ccc(O)cc1)c1ccc(O)cc1O`, the molecule was called inactive.
On to `O=C(/C=C(O)/C=C/c1ccc(O)cc1)/C=C/c1ccc(O)cc1`, for which the molecule was classed as inactive.
For the molecule `CCCCCCCCCCCc1cc(O)cc(O)c1`, the outcome was inactive.
Take `COc1ccc(/C=C/C(=O)O)cc1OC`: the outcome was inactive.
On to `C=C[C@H](/C=C\c1ccc(O)cc1)c1ccc(O)cc1`, for which the call was inactive.
On to `OC[C@H]1O[C@@H](Oc2ccccc2)[C@H](O)[C@@H](O)[C@@H]1O`, for which the molecule was classed as inactive.
For the molecule `COC(=O)CC(O)C1OC(c2ccccc2)C(O)C1O` (stereo not given), the outcome was inactive.
As for `C/C(=C\C(=O)C[C@]12C(=O)O[C@]3(C)CC[C@H]1C[C@H]23)C(N)=O`, the entry is “inactive”; as for `COc1cc(/C=C/CO)ccc1OC/C=C(\C)CCC=C(C)C`, “inactive”.
Regarding `O=C1c2c(O)cc(O)cc2O[C@@H](c2ccc(O)cc2)[C@@H]1O`, the molecule was called inactive.
For `Cn1c2c(c(=O)c3cc(O)ccc31)CC(C(C)(C)O)O2` (stereo not given), the result was inactive.
Consider `CC(C)=CCn1cnc(=N)c2[nH]cnc21`, for which the molecule was called inactive.
`COc1c(OC)c2occc2c2oc(=O)ccc12`: the result was inactive.
With `CC1=CC(=O)C2C(C)(C)CC(O)CC2(C)C1CO` (stereo not given), the molecule was called inactive.
Regarding `C=C1CCC2C(OC(=O)C2(O)COC(C)=O)C2C(=C)C(O)CC12` (stereo not given), the outcome was inactive.
As to `CC(C)=CCc1c2c(c(O)c3c(=O)c(-c4ccc(O)c(O)c4)coc13)C=CC(C)(C)O2`, the call was inactive.
Then `O=C(/C=C/c1ccc(O)c(O)c1)N[C@@H](Cc1ccc(O)c(O)c1)C(=O)O`, with “inactive”; and `C=C1C(=O)O[C@@H]2C=C(C)[C@@H]3CC[C@@](C)(O)[C@@H]3C[C@H]12`, with “inactive”.
Turning to `COC1=C(C)C(=O)c2c(cc(O)c3c2OC(C)C3(C)CCC=C(C)C)C1=O` (stereo not given), the outcome was inactive.
Turning to `O=C1c2cccc(O)c2C(=O)c2c(O)cccc21`, the result was inactive.
Take `C[C@H]1C=CC2=CCCC[C@@H]2[C@H]1CC[C@@H]1C[C@@H](O)CC(=O)O1`: the outcome was inactive.
`CC[C@]12CCCN3CCc4c(n(c5ccccc45)C(=O)C1)[C@@H]32`: the molecule was classed as inactive.
As for `CC(=O)OC(C(=O)/C=C(\C)CCCC1=CC(=O)OC1)C(C)C` (stereo not given), the outcome was inactive.
Consider `COc1cc(C2OC(c3ccc(O)c(OC)c3)C(C)C2C)ccc1O` (stereo not given), for which the outcome was active.
As for `COc1ccc(C2(O)c3ccccc3NC(=O)C2OC)cc1` (stereo not given), the entry is “inactive”; as for `C/C=C(/COC(=O)/C(C)=C/C)C(=O)OC/C=C/c1ccc(OC)cc1`, “inactive”; as for `CCCCc1c(CC=C(C)C)[nH]c(=O)c(C)c1O`, “inactive”.
Then `COc1ccc(CC2C(=O)OCC2Cc2cc(OC)c3c(c2)OCO3)cc1OC` (stereo not given), with “inactive”; and `C=CC(C)(C)c1cc2cc(CC3OC3(C)C)c(OC)cc2oc1=O` (stereo not given), with “inactive”.
For the molecule `O=C(CCc1ccccc1)C[C@@H](O)CCc1ccccc1`, the call was inactive.
As to `C/C1=C\CCC2=CC(OC2=O)C(C)(C)/C=C\C1=O` (stereo not given), the result was inactive.
Then `CC/C=C\CC1C(=O)C=CC1(CCCCC1CCC(=O)O1)OC(C)=O` (stereo not given), with “inactive”.
On to `COc1ccc(/C=C/C(=O)O)cc1O`, for which the molecule was called inactive.
For `C=C(Oc1cccc(C(=O)O)c1)C(=O)O`, the result was inactive.
On to `Oc1cc(O)c2c(c1)O[C@H](c1ccc(O)c(O)c1)[C@H](O)C2`, for which the call was inactive.
As to `O=c1ccc2ccc(O[C@@H]3O[C@H](CO)[C@@H](O)[C@H](O)[C@H]3O)cc2o1`, the outcome was inactive.
Regarding `COC(=O)CCC(=O)OC[C@]1(C)CCC[C@@]2(C)C3CC[C@]4(C)C=CC3(CCC12)C4` (stereo not given in full), the molecule was called inactive.
